In the library only some 12% were active in any assay of this set; here they are far more common.
BAZ2B inh: BAZ2B (human) inhibition. Q9UIF8. AlphaScreen BAZ2B-H3K14Ac peptide displacement. Potency, µM (series often up to 114 µM), for the others: at the highest dose activity change, negative = inhibition, actives largely listed as inhibitors. hit rate 4.4% among 360,000. AID 504333; also: potency is read from the fitted curve at half-maximal effect; % is scaled to controls: 0 for no effect and ±100 for the full control effect; nearly all actives have a fitted effect of over 60% in size
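AlphaScreen luminescence quantifies BAZ2B engagement of H3K14Ac peptide; the protein and biotinylated peptide are both at 50 nM final, buffer PBS pH 7.4 with 0.01% Tween-20, all steps at room temperature.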
HP1b chromo inh: inhibitors of HP1-beta chromodomain binding to methylated histone tails; Potency, µM (highest dose often 114 µM), for inactives: top-dose activity change, negative = inhibition, most hits filed as inhibitors; hit rate 0.56% among 390,000; AlphaScreen HP1-beta / biotin-H3K9me3 peptide binding; P83916; also: potency is read from the fitted curve at half-maximal effect; nearly all actives have a fitted effect of over 70% in size
Target sequence (P83916 whole entry, looked up): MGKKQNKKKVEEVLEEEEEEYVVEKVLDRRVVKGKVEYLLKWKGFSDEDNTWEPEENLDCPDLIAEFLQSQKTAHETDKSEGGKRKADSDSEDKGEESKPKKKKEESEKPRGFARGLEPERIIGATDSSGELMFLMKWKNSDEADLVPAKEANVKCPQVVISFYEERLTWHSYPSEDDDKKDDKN
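Compound inhibition of the preformed complex between 50 nM HP1-beta and 50 nM biotinylated H3K9me3 peptide was read by AlphaScreen. Buffer was PBS pH 7.4 with 0.01% Tween-20. Incubations ran 30 min at room temperature, with 10 ug/mL donor/acceptor beads.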
G9a block: G9a (human) methyltransferase inhibition | Potency, µM (titrated, usually from 102 µM), inactives show top-dose activity, negative = inhibition, actives largely listed as inhibitors | G9a H3K9 monomethylation, AlphaScreen, 2 h | hit rate 8.8% among 350,000 | Q96KQ7 | AID 504332; also: potency is read from the fitted curve at half-maximal effect; % is scaled to controls: 0 for no effect and ±100 for the full control effect; nearly all actives have a fitted effect of over 75% in size
Target sequence (Q96KQ7 913-1193 limits assumed): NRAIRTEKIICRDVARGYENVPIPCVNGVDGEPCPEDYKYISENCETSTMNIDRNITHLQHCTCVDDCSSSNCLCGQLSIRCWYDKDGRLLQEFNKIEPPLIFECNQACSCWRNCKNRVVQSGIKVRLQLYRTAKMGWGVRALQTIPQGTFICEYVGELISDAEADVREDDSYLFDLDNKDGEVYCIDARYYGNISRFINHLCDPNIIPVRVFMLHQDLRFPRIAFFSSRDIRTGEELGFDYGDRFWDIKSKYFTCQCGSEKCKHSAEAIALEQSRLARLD
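AlphaScreen read-out: biotin-H3K9 peptide (500 nM) methylation by 20 nM enzyme with 20 uM SAM, 2 h at room temperature after 15 min compound preincubation; anti-monomethyl H3K9 antibody plus donor/acceptor beads, 10 min dark.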
PI5P4K alpha inh: inhibitors of human PI5P4K alpha. P48426. PI5P4Kalpha enzyme, ADP-Glo luminescence, 60 min; stronger effect = lower value. max response, %. hit rate 1.2% among 330,000. AID 652105; active = max response of -50% or lower; inconclusive = between -30% and -50%; inactive = -30% or higher; also: value at the top dose of about 77 µM; % is scaled to controls: 0 for no effect and ±100 for the full control effect
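Reactions run in 0.038 M HEPES pH 7.4, 0.28 mM EGTA, 0.1% CHAPS and 5% DMSO, with PI5P4Kalpha, substrate, compound and 5 microM ATP final, one hour at room temperature. Readout is ADP-Glo luminescence.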
JMJD2A Tudor inh: inhibitors of human JMJD2A Tudor domain; O75164; AlphaScreen JMJD2A-Tudor / H3K4me3 peptide binding; Potency, µM (doses to about 114 µM), for the others: top-dose activity change, negative = inhibition, usual class: inhibitors; hit rate 4.4% among 390,000; AID 504339; also: potency is read from the fitted curve at half-maximal effect; % is scaled to controls: 0 for no effect and ±100 for the full control effect; nearly all actives have a fitted effect of over 50% in size
PLK1 PBD inh: PLK1 (human) polo-box domain binding inhibition | P53350 | Potency, µM, for inactives: max response, negative = inhibition, usual class: inhibitors | hit rate 2.8% among 360,000 | Plk1 PBD binding of FITC phosphopeptide, fluorescence polarization; also: potency is read from the fitted curve at half-maximal effect; series mostly up to about 57 µM; % is scaled to controls: 0 for no effect and ±100 for the full control effect; nearly all actives have a fitted effect of over 65% in size
* hit, by the source's call; [ ] = another dose, or the depositor's remark. Unless noted, calls follow the shape of the dose curve; as a rule, active = well fitted curve in the direction sought with a large enough effect; inconclusive = small, poorly fitted or top-dose-only effect, or another doubt; inactive = no such curve, though single readings can be large; an effect the other way counts as inactive or inconclusive.

Cc1cnc(C(=O)OCC(=O)c2cc(C)n(CCc3ccc(F)cc3)c2C)cn1 was read as PI5P4K alpha inh -15 and PLK1 PBD inh -16%.
Screening CC(C)Nc1ncnc2c1ncn2[C@H]1CN(CCN2CCOCC2)C[C@@H](CO)O1 returned PI5P4K alpha inh 0 and PLK1 PBD inh -1%.
O=C(Nc1ccc(Cl)cc1)c1ccc2ncsc2c1 was read as BAZ2B inh 2%, HP1b chromo inh 45%, G9a block 45µM*, PI5P4K alpha inh inconclusive, JMJD2A Tudor inh 3% and PLK1 PBD inh -8%.
Screening O=C(OCc1nc2scc(-c3ccccc3)c2c(=O)[nH]1)c1ccco1 returned BAZ2B inh 8%, HP1b chromo inh 20%, G9a block inconclusive, PI5P4K alpha inh -9, JMJD2A Tudor inh -18% and PLK1 PBD inh -1%.
For O=C(c1ccccc1)N(c1ccccc1)c1ccccc1O the results were HP1b chromo inh 22%, PI5P4K alpha inh -20, JMJD2A Tudor inh -19% and PLK1 PBD inh 1%.
Screening CC1(C)CC(=O)C(C(=O)/C=C/c2ccco2)C(=O)C1 returned BAZ2B inh inconclusive, HP1b chromo inh inconclusive, G9a block 23%[12.7 µM], PI5P4K alpha inh inconclusive, JMJD2A Tudor inh inconclusive and PLK1 PBD inh 9.5µM*.
Screening Cc1ccnc(Nc2nc(-c3sc(C)nc3C)cs2)c1 returned HP1b chromo inh inconclusive, PI5P4K alpha inh -7, JMJD2A Tudor inh 79µM* and PLK1 PBD inh -9%.
`CC(C)N(N=Nc1ccc([N+](=O)[O-])cc1)C(C)C` gave BAZ2B inh -8%, HP1b chromo inh 9%, G9a block -8%[59 µM], PI5P4K alpha inh 7, JMJD2A Tudor inh -30% and PLK1 PBD inh -3%.
`Fc1ccc(CNc2cc(-c3ccccc3)nc3nncn23)cc1` gave BAZ2B inh -4%, HP1b chromo inh 54%, G9a block 2%[59 µM] and JMJD2A Tudor inh -1%.
Screening CCOC(=O)/C(N=Nc1sc(C(=O)OCC)c(C)c1C(=O)OCC)=C(\C)O returned BAZ2B inh -10% and G9a block -9%[59 µM].
Screening CC(C)CC(=O)NCC(c1ccc2c(c1)OCO2)N1CCN(c2ccccc2)CC1 (stereo not drawn) returned BAZ2B inh -13%, HP1b chromo inh 20%[57 µM], G9a block -2%[59 µM] and JMJD2A Tudor inh -17%.
CC(=O)c1ccc(OCC(=O)NC(=O)NC2CCCC2)cc1 was read as PI5P4K alpha inh 0 and PLK1 PBD inh 3%.
CCOC(=O)CNCCC(=O)c1ccc(Br)cc1 was read as BAZ2B inh inconclusive, HP1b chromo inh 22%, G9a block 7.1µM*, PI5P4K alpha inh -10, JMJD2A Tudor inh inconclusive and PLK1 PBD inh 12µM*.
COc1ccc(N2CCN(CCS(=O)(=O)c3cc(Cl)ccc3Cl)CC2)cc1 was read as BAZ2B inh 45µM*, HP1b chromo inh -22%, G9a block -12%[2.33 µM], PI5P4K alpha inh 4, JMJD2A Tudor inh inconclusive and PLK1 PBD inh 0%.
For Cc1cc(C)cc(NC(=O)c2cnn(-c3ccccc3)c2C2CCNCC2)c1 the results were BAZ2B inh -27%, HP1b chromo inh 18%, G9a block 40µM*, PI5P4K alpha inh -7, JMJD2A Tudor inh -22% and PLK1 PBD inh -17%.
Screening CCn1nnc(NC(=O)c2ccc(-c3ccc(Cl)cc3)o2)n1 returned BAZ2B inh -6%, HP1b chromo inh 33%, G9a block 45µM*, PI5P4K alpha inh -23, JMJD2A Tudor inh inconclusive and PLK1 PBD inh -16%.
Screening CCCCn1c(N)c(N(CCOC)C(=O)CSCc2c(C)noc2C)c(=O)[nH]c1=O returned BAZ2B inh -17%, HP1b chromo inh 34%, G9a block -3%, PI5P4K alpha inh 1, JMJD2A Tudor inh -10% and PLK1 PBD inh -1%.

High-throughput results: PubChem, National Center for Advancing Translational Sciences (NCATS)
